# Assay results as given in the supplement of paper PMC10849652.
# The full data set covers some 8,800 targets. This sample favours those with a hit. About 0.5% of all pairs of compound and target were hits. Unmarked numbers belong to inactive results.
# Experiments:
# Experiment in all cases: log2 fold change, soluble protein after heating vs DMSO (PISA); higher = thermal stabilisation; K562 lysate, 10 uM; active = over 0.2 and 3.5 SD of the protein, either way, in both replicates (recomputed)
# [1] = compound: CS(=O)(=O)CCNCc1ccc(-c2ccc3ncnc(Nc4ccc(OCc5cccc(F)c5)c(Cl)c4)c3c2)o1 [lapatinib]
# Method in brief: (§1)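 K562 pellets were dounce-homogenised in PBS pH 7.4 containing 1 mM MgCl2, and the crude extract, at 1 mg/mL protein, was exposed to 10 μM compound for 30 min. Aliquots were heated for 3 min across 48°C-58°C, pooled, brought to 0.5% NP-40 at 4°C and spun at 21,000xg for 90 min, with the supernatant taken as soluble protein. TMTpro 16plex LC-MS/MS with equalised channel sums quantified that protein. Values are log-two fold changes in thermal stability relative to solvent controls, taken from duplicates.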
# [2] = compound: CS(=O)(=O)N1CCN(Cc2cc3nc(-c4cccc5[nH]ncc45)nc(N4CCOCC4)c3s2)CC1 [pictilisib]
# Method in brief: as §1
# [3] = compound: C[C@@H](Oc1cc(-c2cnn(C3CCNCC3)c2)cnc1N)c1c(Cl)ccc(F)c1Cl [crizotinib]
# Method in brief: as §1
# [4] = compound: C[C@H](C1=CC=C(C=C1)C(=O)NC2=C3C=CNC3=NC=C2)N
# Method in brief: as §1
# [5] = compound: C[C@H](Nc1ncnc2nc[nH]c12)c1cc2cccc(Cl)c2c(=O)n1-c1ccccc1 [duvelisib]
# Method in brief: as §1
# [6] = compound: Cc1cc(Nc2cc(CN3CCOCC3)c3nc(C)c(Cc4ccc(Cl)cc4F)n3n2)n[nH]1 [gandotinib]
# Method in brief: as §1
# [7] = compound: Cc1cc(Nc2cc(N3CCN(C)CC3)nc(Sc3ccc(NC(=O)C4CC4)cc3)n2)n[nH]1 [tozasertib]
# Method in brief: as §1
# [8] = compound: Cc1ccc(-n2nc(C(C)(C)C)cc2NC(=O)Nc2ccc(OCCN3CCOCC3)c3ccccc23)cc1 [doramapimod]
# Method in brief: as §1
# [9] = compound: Cc1ccc(NC(=O)c2ccc(CN3CC[C@H](N(C)C)C3)c(C(F)(F)F)c2)cc1Nc1nccc(-c2cncnc2)n1 [bafetinib]
# Method in brief: as §1
# [10] = compound: Cc1cccc(CC(=O)N2CCc3c2ccc(-c2cn(C)c4ncnc(N)c24)c3F)n1
# Method in brief: as §1
# [11] = compound: Cc1cn(-c2cc(NC(=O)c3ccc(C)c(Nc4nccc(-c5cccnc5)n4)c3)cc(C(F)(F)F)c2)cn1 [nilotinib]
# Method in brief: as §1
# [12] = compound: Cc1nc(Nc2n[nH]c3c2CN(C(=O)N[C@H](CN(C)C)c2ccccc2)C3(C)C)c2sccc2n1
# Method in brief: as §1
# [13] = compound: Cc1nc(Nc2ncc(C(=O)Nc3c(C)cccc3Cl)s2)cc(N2CCN(CCO)CC2)n1 [dasatinib]
# Method in brief: as §1
# [14] = compound: Cc1ncc(-c2ccnc(Nc3ccc(S(C)(=O)=O)cc3)n2)n1C(C)C
# Method in brief: as §1
# [15] = compound: Cn1cc(-c2ccc3c(c2)CCN3C(=O)Cc2cccc(C(F)(F)F)c2)c2c(N)ncnc21
# Method in brief: as §1
# [16] = compound: Cn1cc(CNCC2CCN(c3ncc(C(=O)NO)cn3)CC2)c2ccccc21 [quisinostat]
# Method in brief: as §1
# [17] = compound: Cn1cncc1[C@@](N)(c1ccc(Cl)cc1)c1ccc2c(c1)c(-c1cccc(Cl)c1)cc(=O)n2C [tipifarnib]
# Method in brief: as §1
# [18] = compound: NC(=O)Nc1cc(-c2cccc(F)c2)sc1C(=O)N[C@H]1CCCNC1
# Method in brief: as §1
# [19] = compound: NC(=O)c1cnc(N[C@@H]2CCCC[C@@H]2N)nc1Nc1cccc(-n2nccn2)c1
# Method in brief: as §1
# [20] = compound: NC1(c2ccc(-c3nc4ccn5c(=O)[nH]nc5c4cc3-c3ccccc3)cc2)CCC1
# Method in brief: as §1
# UniProt Q9BRT2, sequence (Q9BRT2 whole entry, looked up): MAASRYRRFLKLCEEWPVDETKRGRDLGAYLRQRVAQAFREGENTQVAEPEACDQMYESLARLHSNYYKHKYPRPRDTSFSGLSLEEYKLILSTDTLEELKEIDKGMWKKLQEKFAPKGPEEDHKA
# UniProt Q9UNX4, sequence (Q9UNX4 whole entry, looked up): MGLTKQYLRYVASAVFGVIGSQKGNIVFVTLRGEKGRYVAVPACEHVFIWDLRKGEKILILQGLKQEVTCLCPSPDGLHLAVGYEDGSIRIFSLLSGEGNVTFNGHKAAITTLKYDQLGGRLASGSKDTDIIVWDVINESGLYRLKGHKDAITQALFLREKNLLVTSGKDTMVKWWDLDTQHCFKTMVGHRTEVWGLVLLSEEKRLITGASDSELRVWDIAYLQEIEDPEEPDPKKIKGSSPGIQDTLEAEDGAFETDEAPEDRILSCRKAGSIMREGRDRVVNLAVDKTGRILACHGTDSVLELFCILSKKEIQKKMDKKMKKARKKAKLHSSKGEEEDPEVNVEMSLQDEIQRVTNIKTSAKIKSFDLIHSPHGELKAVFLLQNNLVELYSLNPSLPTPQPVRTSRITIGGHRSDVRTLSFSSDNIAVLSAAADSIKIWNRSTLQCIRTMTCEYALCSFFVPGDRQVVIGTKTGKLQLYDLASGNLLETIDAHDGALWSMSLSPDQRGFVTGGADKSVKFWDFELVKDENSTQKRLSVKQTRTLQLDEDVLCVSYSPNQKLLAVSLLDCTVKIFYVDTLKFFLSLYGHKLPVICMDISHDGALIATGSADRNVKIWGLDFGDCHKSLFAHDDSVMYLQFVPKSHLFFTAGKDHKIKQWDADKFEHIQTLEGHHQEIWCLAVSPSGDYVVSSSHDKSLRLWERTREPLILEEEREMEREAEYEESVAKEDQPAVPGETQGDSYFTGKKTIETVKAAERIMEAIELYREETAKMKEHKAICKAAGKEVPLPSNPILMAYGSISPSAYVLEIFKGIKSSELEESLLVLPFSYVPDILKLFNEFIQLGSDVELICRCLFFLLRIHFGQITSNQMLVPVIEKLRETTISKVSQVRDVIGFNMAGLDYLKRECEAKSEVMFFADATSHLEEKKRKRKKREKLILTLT
# UniProt Q9H270, sequence (Q9H270 whole entry, looked up): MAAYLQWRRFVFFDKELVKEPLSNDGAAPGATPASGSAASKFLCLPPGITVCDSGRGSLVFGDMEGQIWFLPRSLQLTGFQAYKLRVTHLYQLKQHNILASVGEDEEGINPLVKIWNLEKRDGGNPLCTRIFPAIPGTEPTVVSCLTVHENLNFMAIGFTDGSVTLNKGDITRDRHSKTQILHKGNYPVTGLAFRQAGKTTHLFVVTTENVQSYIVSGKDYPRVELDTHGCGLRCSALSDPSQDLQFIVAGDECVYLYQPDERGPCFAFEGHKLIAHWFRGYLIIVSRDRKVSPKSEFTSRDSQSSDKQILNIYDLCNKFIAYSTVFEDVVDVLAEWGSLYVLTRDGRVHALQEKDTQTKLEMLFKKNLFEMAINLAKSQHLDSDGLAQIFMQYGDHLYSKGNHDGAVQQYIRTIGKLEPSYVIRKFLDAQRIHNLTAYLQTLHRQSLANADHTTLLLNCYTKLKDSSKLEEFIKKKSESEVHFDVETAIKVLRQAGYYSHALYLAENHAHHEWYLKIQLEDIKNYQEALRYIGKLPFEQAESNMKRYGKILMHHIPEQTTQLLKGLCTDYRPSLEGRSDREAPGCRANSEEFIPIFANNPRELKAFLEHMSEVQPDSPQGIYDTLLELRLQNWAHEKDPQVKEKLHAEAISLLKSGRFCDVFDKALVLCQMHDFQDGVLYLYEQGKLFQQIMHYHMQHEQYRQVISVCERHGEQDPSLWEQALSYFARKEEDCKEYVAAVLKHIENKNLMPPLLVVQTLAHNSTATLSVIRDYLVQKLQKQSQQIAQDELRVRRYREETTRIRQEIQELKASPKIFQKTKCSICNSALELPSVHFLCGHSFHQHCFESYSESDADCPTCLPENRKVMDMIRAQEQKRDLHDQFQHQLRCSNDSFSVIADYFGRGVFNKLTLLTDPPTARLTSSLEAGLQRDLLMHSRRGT
# UniProt Q9H9H4, sequence (Q9H9H4 whole entry, looked up): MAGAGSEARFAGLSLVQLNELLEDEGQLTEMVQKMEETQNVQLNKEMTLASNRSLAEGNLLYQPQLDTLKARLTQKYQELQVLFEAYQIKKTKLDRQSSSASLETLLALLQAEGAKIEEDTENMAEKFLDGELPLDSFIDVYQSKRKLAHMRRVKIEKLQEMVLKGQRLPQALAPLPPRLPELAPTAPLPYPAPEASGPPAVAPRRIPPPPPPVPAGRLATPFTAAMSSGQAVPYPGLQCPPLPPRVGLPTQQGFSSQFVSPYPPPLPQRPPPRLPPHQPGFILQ
# UniProt Q8NI36, sequence (Q8NI36 whole entry, looked up): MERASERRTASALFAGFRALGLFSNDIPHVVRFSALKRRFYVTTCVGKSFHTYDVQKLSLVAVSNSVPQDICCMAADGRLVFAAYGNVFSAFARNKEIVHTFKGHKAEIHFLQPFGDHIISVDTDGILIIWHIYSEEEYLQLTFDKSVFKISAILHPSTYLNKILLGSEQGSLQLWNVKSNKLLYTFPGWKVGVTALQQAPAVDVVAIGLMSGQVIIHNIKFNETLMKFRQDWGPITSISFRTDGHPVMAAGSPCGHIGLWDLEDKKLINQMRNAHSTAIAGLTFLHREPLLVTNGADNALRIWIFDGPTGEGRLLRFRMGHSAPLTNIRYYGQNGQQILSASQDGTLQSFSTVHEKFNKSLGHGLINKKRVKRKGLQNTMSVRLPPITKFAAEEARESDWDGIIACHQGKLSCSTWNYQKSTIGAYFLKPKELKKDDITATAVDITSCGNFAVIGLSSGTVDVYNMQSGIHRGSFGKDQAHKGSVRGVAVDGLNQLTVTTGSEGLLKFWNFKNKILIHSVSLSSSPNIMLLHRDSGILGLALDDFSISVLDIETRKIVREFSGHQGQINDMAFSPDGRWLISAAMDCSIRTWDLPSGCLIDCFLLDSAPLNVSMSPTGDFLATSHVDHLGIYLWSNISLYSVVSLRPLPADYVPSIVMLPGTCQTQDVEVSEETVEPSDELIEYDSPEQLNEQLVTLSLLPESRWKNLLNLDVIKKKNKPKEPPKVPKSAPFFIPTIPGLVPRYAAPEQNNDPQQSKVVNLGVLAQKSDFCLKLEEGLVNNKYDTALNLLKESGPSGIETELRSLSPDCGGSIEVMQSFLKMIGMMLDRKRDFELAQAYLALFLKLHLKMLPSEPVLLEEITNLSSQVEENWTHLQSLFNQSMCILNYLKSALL
# UniProt O15014, sequence (O15014 whole entry, looked up): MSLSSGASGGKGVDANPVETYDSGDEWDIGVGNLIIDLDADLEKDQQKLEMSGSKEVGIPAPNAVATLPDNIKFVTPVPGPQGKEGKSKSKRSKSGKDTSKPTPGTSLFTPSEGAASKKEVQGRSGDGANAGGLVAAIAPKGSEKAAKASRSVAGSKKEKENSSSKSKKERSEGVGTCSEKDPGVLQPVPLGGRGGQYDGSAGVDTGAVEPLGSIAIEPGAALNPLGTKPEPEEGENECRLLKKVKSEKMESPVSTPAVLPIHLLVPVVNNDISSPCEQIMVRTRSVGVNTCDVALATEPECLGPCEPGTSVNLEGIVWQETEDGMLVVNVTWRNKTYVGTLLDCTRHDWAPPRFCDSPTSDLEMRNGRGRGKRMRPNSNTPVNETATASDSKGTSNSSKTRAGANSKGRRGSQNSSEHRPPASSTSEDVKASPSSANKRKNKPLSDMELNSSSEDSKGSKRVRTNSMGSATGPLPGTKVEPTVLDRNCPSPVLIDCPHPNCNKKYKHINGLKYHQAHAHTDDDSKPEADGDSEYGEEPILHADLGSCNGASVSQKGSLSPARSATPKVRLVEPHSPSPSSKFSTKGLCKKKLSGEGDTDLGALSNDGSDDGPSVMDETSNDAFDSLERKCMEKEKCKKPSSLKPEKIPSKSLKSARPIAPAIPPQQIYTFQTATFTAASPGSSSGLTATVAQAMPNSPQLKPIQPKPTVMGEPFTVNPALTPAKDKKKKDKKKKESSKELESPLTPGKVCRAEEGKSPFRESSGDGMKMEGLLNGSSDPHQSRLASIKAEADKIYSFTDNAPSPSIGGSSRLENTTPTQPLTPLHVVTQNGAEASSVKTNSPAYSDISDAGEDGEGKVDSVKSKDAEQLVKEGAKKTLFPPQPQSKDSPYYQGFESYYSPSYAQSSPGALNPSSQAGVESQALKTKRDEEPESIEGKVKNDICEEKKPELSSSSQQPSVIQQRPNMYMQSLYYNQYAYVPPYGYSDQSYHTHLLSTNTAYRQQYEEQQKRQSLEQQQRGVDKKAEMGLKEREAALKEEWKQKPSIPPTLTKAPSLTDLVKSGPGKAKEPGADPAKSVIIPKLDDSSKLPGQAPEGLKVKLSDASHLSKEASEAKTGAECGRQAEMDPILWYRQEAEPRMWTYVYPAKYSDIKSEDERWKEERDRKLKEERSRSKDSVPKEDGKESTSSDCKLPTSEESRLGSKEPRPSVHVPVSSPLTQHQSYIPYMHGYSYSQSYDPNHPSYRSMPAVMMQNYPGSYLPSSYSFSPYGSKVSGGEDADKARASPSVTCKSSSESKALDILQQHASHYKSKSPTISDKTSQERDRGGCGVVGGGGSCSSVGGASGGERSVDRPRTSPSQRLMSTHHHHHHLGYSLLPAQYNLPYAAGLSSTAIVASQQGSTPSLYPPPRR
# UniProt A8MPS7, sequence (A8MPS7 whole entry, looked up): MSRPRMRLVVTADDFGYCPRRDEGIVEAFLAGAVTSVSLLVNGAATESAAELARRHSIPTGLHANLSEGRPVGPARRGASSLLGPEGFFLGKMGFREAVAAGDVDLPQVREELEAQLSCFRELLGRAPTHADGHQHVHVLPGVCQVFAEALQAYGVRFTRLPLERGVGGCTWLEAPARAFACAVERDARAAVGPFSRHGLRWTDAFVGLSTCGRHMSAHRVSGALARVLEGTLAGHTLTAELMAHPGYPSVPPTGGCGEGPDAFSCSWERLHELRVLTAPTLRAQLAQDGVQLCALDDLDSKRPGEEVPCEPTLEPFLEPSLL
Target,log2 fold change [1],log2 fold change [2],log2 fold change [3],log2 fold change [4],log2 fold change [5],log2 fold change [6],log2 fold change [7],log2 fold change [8],log2 fold change [9],log2 fold change [10],log2 fold change [11],log2 fold change [12],log2 fold change [13],log2 fold change [14],log2 fold change [15],log2 fold change [16],log2 fold change [17],log2 fold change [18],log2 fold change [19],log2 fold change [20]
UQCC2 (UniProt Q9BRT2),0.007,0.009,0.036,0.158,0.026,-0.091,-0.015,0.014,0.001,-0.093,-0.018,-0.006,0.002,0.012,-0.001,0,0.058,-0.076,-0.005,0.018
UTP18 (UniProt Q9Y5J1),0.032,0.125,-0.05,0.097,-0.065,-0.055,0.074,-0.025,-0.084,-0.038,0.059,-0.009,0.005,-0.179,-0.03,-0.034,-0.002,0.058,-0.016,0.074
VPS11 (UniProt Q9H270),-0.025,-0.027,-0.029,-0.008,-0.04,-0.083,0.024,0.039,-0.077,0.065,-0.007,-0.008,-0.003,-0.018,-0.002,-0.055,-0.002,0.06,-0.003,0.003
XPO5 (UniProt Q9HAV4),-0.042,0,-0.085,-0.041,-0.017,-0.14,0.013,-0.008,-0.006,0.049,-0.025,-0.016,-0.068,0.013,0.005,-0.092,-0.015,0.029,0.023,-0.024
WDR36 (UniProt Q8NI36),0.013,-0.008,-0.02,0.024,0.016,-0.097,0.017,0.061,0.005,-0.004,0.003,-0.015,0.012,0.002,0.025,-0.014,-0.002,0.03,-0.004,-0.01
VPS37B (UniProt Q9H9H4),0.016,-0.053,0.017,0.034,-0.009,-0.028,0.021,0.006,-0.034,-0.04,0.025,-0.078,-0.024,0.046,-0.01,-0.05,-0.002,-0.024,-0.005,0
VARS (UniProt P26640),-0.017,-0.027,-0.068,-0.004,0.002,-0.092,-0.021,0.022,-0.012,0.029,-0.012,-0.004,-0.072,0,0.06,-0.021,0.012,0.045,0.001,-0.028
WIPI1 (UniProt Q5MNZ9),-0.021,-0.003,0.058,-0.013,-0.014,0.017,0.039,-0.013,-0.038,-0.038,0.011,-0.198,0.06,0.314 (active),-0.028,0.013,0.003,-0.011,0.009,0.011
ZMYM4 (UniProt Q5VZL5),-0.022,0.037,-0.009,-0.07,-0.007,0.004,0.028,0.031,0.008,0.042,-0.016,0.003,-0.001,-0.005,-0.061,-0.028,-0.051,0.067,0.021,-0.003
VANGL1 (UniProt Q8TAA9),0.047,-0.071,0.031,0.07,0.099,0.004,0.016,-0.043,0.016,0.084,-0.086,-0.067,-0.019,0.079,-0.036,0.014,0.042,0.009,0.121,0.034
ZNF346 (UniProt Q9UL40),0.01,-0.008,0.009,-0.01,-0.009,-0.026,0.005,0.02,-0.043,-0.072,-0.005,0.02,-0.099,0.021,0.014,-0.014,0.015,0.005,0.011,0.01
ZNF609 (UniProt O15014),0.023,-0.054,0.026,-0.028,-0.042,0.16,0.024,-0.064,-0.111,0.187,-0.14,-0.023,-0.014,0.001,-0.044,-0.006,0.01,0.061,-0.015,0.003
UPF3B (UniProt Q9BZI7),0.005,0.021,0.007,-0.171,0.016,0.037,0.031,0.003,-0.012,0.067,-0.016,0.012,0.004,0.014,0.005,-0.013,0.014,0.022,-0.025,-0.003
WDR3 (UniProt Q9UNX4),-0.012,-0.113,-0.003,-0.054,0.008,-0.022,0.003,0.01,-0.083,0.14,0.055,0.001,-0.069,-0.016,0.027,0.044,-0.003,0.021,0.023,0.009
YDJC (UniProt A8MPS7),-0.003,-0.016,0.022,-0.031,-0.044,0.02,0.022,0.025,-0.017,-0.033,-0.027,0.045,-0.1,-0.044,-0.02,-0.03,-0.045,-0.001,0.021,0.074
VTN (UniProt P04004),-0.057,0.026,0.019,-0.384 (active),0.018,0.164,-0.006,-0.023,-0.054,0.148,0.04,0.064,0.019,-0.102,0,0.022,-0.092,0.006,-0.063,-0.03
